CYP2C9 activ: CYP2C9 (human) activation; recombinant CYP2C9, luciferin-H conversion, luminescence; hits give high values; factor 1 = untreated enzyme, 0 = blocked; activation factor at 5 µM; 1.4% of 96,000 active; AID 1024;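 active means activation factor of 2 or more for CYP2C9 at a 5 µM dose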;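 further: 0 = sulfaphenazole-blocked wells and 1 = vehicle-only wells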
PLK1 PBD inh: inhibitors of human Plk1 polo box domain binding | P53350 | Plk1 PBD phosphopeptide binding, fluorescence polarization | inhibition, %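 (tested at about 20 µM)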 | 0.13% of 97,000 active | AID 693; in the data active means inhibition above about 34%, passing the limit was not always enough
Target sequence (P53350 whole entry, looked up, the tested form may be a part): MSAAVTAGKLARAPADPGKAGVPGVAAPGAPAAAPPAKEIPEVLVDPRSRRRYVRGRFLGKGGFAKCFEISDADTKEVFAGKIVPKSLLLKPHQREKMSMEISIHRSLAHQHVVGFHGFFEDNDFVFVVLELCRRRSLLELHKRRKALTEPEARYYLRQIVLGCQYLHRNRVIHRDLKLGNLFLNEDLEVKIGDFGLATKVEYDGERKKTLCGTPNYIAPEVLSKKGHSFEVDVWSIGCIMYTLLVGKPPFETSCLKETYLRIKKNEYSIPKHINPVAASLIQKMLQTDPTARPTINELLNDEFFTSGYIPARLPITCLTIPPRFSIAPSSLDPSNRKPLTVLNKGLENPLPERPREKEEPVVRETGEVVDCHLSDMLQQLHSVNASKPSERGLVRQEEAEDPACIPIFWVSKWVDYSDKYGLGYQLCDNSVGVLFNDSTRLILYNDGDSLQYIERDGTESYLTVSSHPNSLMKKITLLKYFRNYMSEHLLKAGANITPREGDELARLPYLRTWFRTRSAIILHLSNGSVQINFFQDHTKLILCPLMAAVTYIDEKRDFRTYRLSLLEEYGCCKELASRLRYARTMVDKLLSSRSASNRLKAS
CYP2C19 activ: increases human CYP2C19 enzyme activity; activation factor at 5 µM; 96,000 tested, under 10 active; recombinant CYP2C19, luciferin-H EGE luminescence; hits give high values; 0 = fully inhibited enzyme, 1 = untreated enzyme;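 active means activation factor of at least 2 at 5 µM in the primary screen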;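 further: 0 = wells with 2.5 mM tranylcypromine and 1 = vehicle-only wells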
PLK1 kinase inh: inhibitors of human PLK1 kinase; recombinant PLK1 kinase, TR-FRET peptide phosphorylation; AID 619; P53350; inhibition, % at 10 µM; 0.53% of 97,000 active;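 active means inhibition of 50% or more in the single-concentration screen; inactive means inhibition below 50%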;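 further: 0% = DMSO max control and 100% = H-89 dihydrochloride min control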
CYP2C9 inhib: inhibitors of human CYP2C9 | CYP2C9 Supersomes, luciferin-H conversion, luminescence | 20% of 96,000 active | inhibition, % at 5 µM | P11712 | AID 777;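 active means blocking of liver enzyme CYP2C9 beyond about 50% at 5 µM, limit read from the data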
CYP2C19 inhib: human CYP2C19 inhibition; 21% of 96,000 active; inhibition, % at 5 µM; CYP2C19 Supersomes, luciferin-H EGE luminescence, 30 min;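 active means CYP2C19 inhibition above a set limit at 5 µM in the primary screen, cut at about 50% in these data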;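 further: plate controls were negative control wells for no effect and 2.5 mM tranylcypromine positive control for full effect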
Active calls of the source: *; · = no result given. The list is not random: actives were taken first. Their share in the collection is about 28%.

SMILES	CYP2C9 activ	PLK1 PBD inh	CYP2C19 activ	PLK1 kinase inh	CYP2C9 inhib	CYP2C19 inhib
Cc1cc(Cl)c(S(=O)(=O)Nc2ccc3c(c2)OCCO3)cc1OCC(=O)NC1CCCCC1	0.6	2.3	0.8	-7.0	35.7	15.6
O=C(NCc1ccc(C(F)(F)F)cc1)C1CC(c2c(Cl)cccc2Cl)=NO1 (stereo not drawn)	0.7	-5.1	0.4	-7.2	26.5	63.5*
CC1CCN(c2nc3c(c(=O)[nH]c(=O)n3C)n2Cc2ccccc2)CC1	0.8	14.8	0.8	-7.9	16.6	21.8
O=C(Nc1ccc(S(=O)(=O)N2CCN(c3ccccc3)CC2)cc1)c1cccs1	1	1.2	1	-15.2	2.5	0.7
N#Cc1c(N2CCOCC2)nc(N2CCCCC2)c2c1CCN(C1CCCCC1)C2	0.8	9.8	0.9	-36.4	25.0	10.3
Cc1nnc(NC(=O)C(C)Oc2ccc3c(C)cc(=O)oc3c2)s1 (stereo not drawn)	0.1	16.8	0.9	-12.9	94.1*	12.2
COc1ccc(NC(=O)CSC2CCCCC2)cc1	0.5	11.5	0	-12.5	50.8*	97.5*
O=C1C2CC=CCC2C(=O)N1c1ccc(OCC(O)Cn2nnc3ccccc32)cc1 (stereo not drawn)	0.6	-25.8	0.8	-5.8	39.5	16.3
O=C(CN1CCC(n2nnc3cc(F)ccc32)CC1)N1CCCc2ccccc21	0.9	8.3	0.3	-3.4	9.6	65.9*
FC(F)(F)c1cccc(NC(=S)NNC(=S)NCc2ccccc2)c1	0.2	-5.6	0.9	-1.4	75.4*	11.8
Cn1c(=O)c2cc(S(=O)(=O)NCCC(=O)NCCc3ccc(Cl)cc3)ccc2n(C)c1=O	1.2	-9.6	0.9	-6.5	-23.1	11.3
Cc1ccccc1-c1nnc2s/c(=C\c3ccc(N(C)C)cc3)c(=O)n12	0.9	·	0.9	·	5.4	12.0
CCCCCC(=O)N1CCN(CCN=CC2=C(O)CC(c3ccc(OC)c(OC)c3)CC2=O)CC1 (stereo not drawn)	0.4	5.8	0.6	-1.9	64.5*	40.2
COc1ccc(CN2C(=O)NC3(CCCCC3)C2=O)cc1F	1	18.7	0.8	-4.4	-0.7	18.7
CCOC(=O)C(C)Sc1nc2ccccc2c(=O)n1CC (stereo not drawn)	0.4	5.6	0.2	-2.4	63.0*	76.7*
COC(=O)C1C(=O)NC(SC)=C(C#N)C1c1ccccc1 (stereo not drawn)	0.8	-13.2	0.7	-8.3	16.1	29.4
CCCOc1c(OC)cccc1C1CC(=O)Nc2cc3c(cc21)OCCO3 (stereo not drawn)	0.3	1.8	0.6	-3.2	68.1*	44.0
CC(=O)c1ccccc1NS(=O)(=O)c1c(C)nn(-c2ccccc2)c1C	0.5	6.4	0	-1.8	51.3*	98.7*
O=C(CN1CCc2ccccc2C1)Nc1ccccc1N1CCCCCC1	0.3	-12.2	0.1	18.4	72.6*	90.0*
COc1cccc(OC)c1C(=O)N1CCN(Cc2ccncc2)CC1	0.4	-15.3	0.2	3.1	62.6*	78.3*
CC(C)CN(CCC(=O)O)CC(C)C	0.8	-2.2	1.3	-4.2	21.6	-26.6
Cc1ccc(C)c(S(=O)(=O)Nc2ccc(O)cc2)c1	0.9	-24.8	0.3	-11.5	13.9	72.3*
CC1CCN(c2nc(-c3ccco3)c3c(c2C#N)CC(C)(C)OC3)CC1	0.4	·	1.1	·	55.8*	-10.9
COc1ccc2cc(C(c3nnnn3Cc3ccc(F)cc3)N3CCCCCC3)c(=O)[nH]c2c1 (stereo not drawn)	0.9	35.9	0.9	3.3	11.0	5.7
Cc1cc(C)c2nc(C(F)(F)F)nc(NCCCN3CCOCC3)c2c1	0.7	0.5	0.7	2.3	31.8	33.6
SMILES	CYP2C9 activ	PLK1 PBD inh	CYP2C19 activ	PLK1 kinase inh	CYP2C9 inhib	CYP2C19 inhib
Cc1cc2ccccc2c(=O)n1CC(=O)NCc1ccco1	2.6*	7.9	0.5	-10.7	-156.4	53.6*
O=S(=O)(c1ccc(F)cc1)N1CCC(O)(c2ccc3c(c2)OCO3)CC1	0.9	3.8	0.3	-5.0	8.5	70.9*
COc1ccccc1CC(NC(C)=O)C(=O)N1CCN(C(=O)Nc2ccccc2Cl)CC1 (stereo not drawn)	1.2	4.4	1.1	-9.1	-16.8	-5.4
COc1ccc(-c2nnc(NC(=O)c3cc(Cl)ccc3Cl)o2)cc1	0.9	-8.1	0.9	-2.5	8.5	7.1
CCCc1nc2oc3c(NCc4ccccn4)ncnc3c2c2c1COC(C)(C)C2	0.5	·	0.7	·	51.7*	29.5
CC(C)NC(=O)C1CC(=O)N(c2ccc(F)c(Cl)c2)C1 (stereo not drawn)	1.5	-0.5	0.7	-21.4	-49.2	26.8
Cn1c(SCC(=O)c2ccc3c(c2)OCO3)nnc1C1COc2ccccc2O1 (stereo not drawn)	0.6	-9.2	1.1	-6.6	44.4	-7.5
C=CCN1C(=O)NC2(O)C(=O)c3ccccc3C12O (stereo not drawn)	1	-4.7	1.1	-6.3	4.6	-10.4
COc1ccc(CCNC(=O)CN(c2ccccc2OC)S(C)(=O)=O)cc1	0	-11.7	0.1	-0.2	96.6*	92.9*
Cc1cc(C)n(C2CCCCC2OC(=O)c2ccccc2)n1 (stereo not drawn)	0.8	-16.1	0.5	-17.5	18.9	53.0*
COc1ccc(/C=N/NC(=O)c2nc(Cl)c(Cl)c(N)c2Cl)cc1COc1ccc(F)cc1F	0.3	-18.0	0.5	-9.1	66.9*	46.2
O=C1CC(N2CCN(c3cccc(C(F)(F)F)c3)CC2)C(=O)N1c1ccccc1 (stereo not drawn)	0.8	-30.7	1.1	1.9	17.6	-8.5
Cc1cc(C)n(-c2nc(-c3cccc(Cl)c3)cs2)n1	1.4	7.7	1	-13.2	-35.9	-3.7
O=C(CSc1nnc(-c2cccnc2)n1Cc1ccccc1)NCc1ccccc1	·	-3.2	·	-7.2	·	·
CCn1c(=O)c(C(=O)CN2CC(C)OC(C)C2)c(N)n(Cc2ccccc2)c1=O (stereo not drawn)	0.9	-23.6	1	-9.3	10.3	3.5
O=C(C1CCCN(S(=O)(=O)c2ccc(F)cc2)C1)N(Cc1cccs1)C1CC1 (stereo not drawn)	0.3	·	0.1	·	72.7*	94.6*
CCN1C(=O)c2cccc3c(S(=O)(=O)Nc4ccncc4)ccc1c23	0.3	-15.4	0.9	-9.6	66.0*	5.8
CCn1c(C)nc2cc(-c3nc4n(n3)Cc3ccccc3-4)ccc21	0.6	·	0.2	·	36.5	84.0*
O=C(CCNS(=O)(=O)c1cccc2nsnc12)NCCc1ccccc1	1.2	·	0.5	·	-17.6	51.5*
Cc1ccc(-c2nnc3sc(CCc4ccccc4)nn23)cc1	0.2	-10.7	0.3	2.2	76.2*	65.4*
CCN(c1ccc(NC(=O)COC(=O)c2ccc(C)c(S(=O)(=O)N3CCOCC3)c2)cc1)C(C)C	0.5	-8.8	0.6	-7.0	46.6	38.7
O=C(C1CCCN(S(=O)(=O)c2cccc3nsnc23)C1)N1CCc2ccccc2C1 (stereo not drawn)	0.8	-33.8	0.6	-2.8	15.2	44.2
Cn1c(=O)c2c(nc(CN3CCN(C(=O)c4ccco4)CC3)n2CCCc2ccccc2)n(C)c1=O	0.1	-0.9	0.5	-19.7	85.4*	49.9

Bioassay records from PubChem.
